Bioassay records: PubChem BioAssay, several laboratories
CYP2C9 inhib: blockers of cytochrome P450 2C9 activity – biochemical, luminescence, ADME assay, primary screen; CYP2C9 Supersomes, luciferin-H conversion; inhibition, % at 5 µM; 96,000 compounds, 20% hits; AID 777, 2007;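 active = blocking of liver enzyme CYP2C9 beyond about 50% at 5 µM, limit read from the data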
CYP2C19 act: human CYP2C19 activators, primary screen, biochemical, luminescence; recombinant CYP2C19, luciferin-H EGE luminescence; stronger effect = higher value; 0 = fully inhibited enzyme, 1 = untreated enzyme; 96,000 tested, under 10 active; Cytochrome P450 2C19 (Homo sapiens), P33261; activation factor at 5 µM;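 active = activation factor of at least 2 at 5 µM in the primary screen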;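 note: 0 = wells with 2.5 mM tranylcypromine and 1 = vehicle-only wells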
Target sequence (P33261 whole entry, looked up): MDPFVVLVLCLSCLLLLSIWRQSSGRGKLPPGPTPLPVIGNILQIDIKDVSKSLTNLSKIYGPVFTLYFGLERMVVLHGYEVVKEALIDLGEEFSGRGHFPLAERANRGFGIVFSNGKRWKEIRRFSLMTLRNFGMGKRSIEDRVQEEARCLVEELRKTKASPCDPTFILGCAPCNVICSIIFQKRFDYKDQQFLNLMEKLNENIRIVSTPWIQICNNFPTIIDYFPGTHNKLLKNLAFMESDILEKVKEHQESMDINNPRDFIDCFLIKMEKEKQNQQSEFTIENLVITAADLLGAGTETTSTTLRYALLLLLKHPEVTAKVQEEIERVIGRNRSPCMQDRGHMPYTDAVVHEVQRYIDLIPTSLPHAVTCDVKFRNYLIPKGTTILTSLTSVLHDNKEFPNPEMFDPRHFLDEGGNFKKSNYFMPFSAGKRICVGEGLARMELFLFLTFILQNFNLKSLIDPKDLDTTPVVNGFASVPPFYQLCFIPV
Measles CPE: compounds protecting cells from measles virus cytopathic effect, primary screen, measles RdRp inhibitor project, single point, MLSMR library, absorbance. Measles virus-infected cells, CPE protection. protection (pct of control), % at 4 µM. 140,000 compounds, 1.5% hits; in the data active = protection mostly above about 24%, no sharp cut-off; inactive = mostly below about 26%
CYP2C19 inhib: blockers of cytochrome P450 2C19 activity – biochemical, luminescence, ADME assay, primary screen; 96,000 compounds, 21% hits; CYP2C19 Supersomes, luciferin-H EGE luminescence, 30 min; P33261; inhibition, % at 5 µM; AID 778, 2007;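 active = CYP2C19 inhibition above a set limit at 5 µM in the primary screen, cut at about 50% in these data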;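 note: plate controls were negative control wells for no effect and 2.5 mM tranylcypromine positive control for full effect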
CYP2C9 activ: human CYP2C9 activators, primary screen, biochemical, luminescence. recombinant CYP2C9, luciferin-H conversion; stronger effect = higher value; factor 1 = untreated enzyme, 0 = blocked. activation factor at 5 µM. 96,000 compounds, 1.4% hits;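 active = activation factor of 2 or more for CYP2C9 at a 5 µM dose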;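 note: 0 = sulfaphenazole-blocked wells and 1 = vehicle-only wells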
The depositor's hits bear a star; x = not tested or not shown. Most compounds without a hit are left out; they make up all but 22% or so of the library.

SMILES	CYP2C9 inhib	CYP2C19 act	Measles CPE	CYP2C19 inhib	CYP2C9 activ
COc1cccc(C(C(=O)NC2CCCC2)N(Cc2ccccc2OC)C(=O)c2ccco2)c1 (stereo not drawn)	x	x	4.5	x	x
Cc1ccc(N2C(=O)c3ccc(C(=O)O)cc3C2=O)c(C)c1	x	x	2.0	x	x
CC1CCCN(CC(=O)Nc2cccc([N+](=O)[O-])c2)C1 (stereo not drawn)	x	x	31.6*	x	x
Cn1c(C(=O)N2CCCc3ccccc32)cc2sccc21	30.8	0.3	16.5	71.0*	0.7
CCCn1c(NCc2ccc(N(C)C)cc2)nc2ccccc21	23.7	0.1	9.8	91.7*	0.8
c1ccc(Cn2nnnc2C(c2cccs2)N2CCSCC2)cc1 (stereo not drawn)	x	x	5.4	x	x
CN1CCN(C(=S)Nc2cc([N+](=O)[O-])ccc2Cl)CC1	x	x	22.3	x	x
COc1ccc(CNc2nc3ccccc3n2CCN2CCCCC2)c(OC)c1	7.6	0.9	20.4	10.5	0.9
CCOC(=O)c1sc(Nc2cccc(C)c2C)nc1C	70.3*	0.9	4.2	11.2	0.3
CCCCCCN1N=C(C)C(C(=O)c2ccc(Cl)cc2)C1=O (stereo not drawn)	59.7*	1	10.4	0.6	0.4
Cc1ccccc1Nc1nc2nonc2nc1N1CCOCC1	x	x	13.7	x	x
COC(=O)Nc1ccc(Oc2ccccc2)cc1	8.0	0.2	11.3	78.4*	0.9
CCOC(=O)C(NC(=O)c1ccc(F)cc1)(Nc1nnc(C)s1)C(F)(F)F (stereo not drawn)	-1.7	0.9	13.9	14.4	1
Cc1ccc2nc(SCC(=O)Nc3cccc([N+](=O)[O-])c3)[nH]c2c1	90.0*	0.5	55.5	45.6	0.1
COC(=O)c1cccc(S(=O)(=O)N2CCOCC2)c1	6.6	1	3.4	4.1	0.9
Cn1c(=O)c2c(nc(NCCCO)n2Cc2cccc(C(F)(F)F)c2)n(C)c1=O	29.2	0.4	4.7	58.6*	0.7
Clc1ccc(C(c2nnnn2C2CCCC2)N2CCN(Cc3ccncc3)CC2)cc1 (stereo not drawn)	90.5*	0	30.6	98.1*	0.1
COc1ccc(N(CC(O)Cn2nnc3ccccc32)S(=O)(=O)c2ccc(C)cc2)cc1 (stereo not drawn)	68.8*	0.1	14.4	86.3*	0.3
Cc1cccc(N2CCN(C(=O)C3CCN(c4nnc(-n5cccc5)s4)CC3)CC2C)c1 (stereo not drawn)	36.7	0.7	3.1	33.9	0.6
COc1ccc(OC(C)C(=O)N2CCc3ccccc3C2)cc1 (stereo not drawn)	23.1	0.5	9.4	52.1*	0.8
COc1cccc(OC)c1C(=O)N1CCN(c2ccccn2)CC1	6.8	0.8	20.4	25.0	0.9
Cc1ccc(OCc2nc(-c3ccccn3)no2)cc1	31.7	0.6	24.1	40.9	0.7
O=C(Nc1cccc(Cl)c1N1CCCC1)c1cc2ccccc2o1	63.9*	0.8	3.3	24.7	0.4
CCC(C)(C)n1nnnc1CN1CCN(C(c2ccccc2)c2ccccc2)CC1	x	x	5.2	x	x
CCCNC(=O)C(=O)N/N=C/c1cccs1	x	x	50.1*	x	x
SMILES	CYP2C9 inhib	CYP2C19 act	Measles CPE	CYP2C19 inhib	CYP2C9 activ
Nc1nc(SCc2ccc(Cl)cc2Cl)n[nH]1	20.0	0.3	4.5	73.1*	0.8
CCOC(=O)C1=C(C)NC(=O)NC1c1ccc(N(CC)CC)cc1 (stereo not drawn)	52.4*	0.8	1.9	16.9	0.5
O=C(CN1C(=O)c2ccccc2C1=O)Nc1sc2c(c1C(=O)NCC1CCCO1)CCC2 (stereo not drawn)	7.9	1.1	15.2	-9.4	0.9
CCCn1c(=O)[nH]c(=O)c2c1nc(-c1ccccc1)n2CCN1CCOCC1	-10.6	1.2	9.4	-17.1	1.1
Cc1cc(Cl)ccc1Oc1nccc(N(C)C)c1C#N	61.4*	0.8	76.2*	23.8	0.4
CCOC(=O)c1oc2ccc(CNC(C)(C)C)c(Cl)c2c1C	x	x	7.8	x	x
C[C@]1(C(=O)NCc2cc(F)cc(C(F)(F)F)c2)C=C[C@@H](Cc2ccccc2)N1C(=O)c1ccccc1	x	x	6.8	x	x
COc1ccc(CNC(=O)CSc2nnnn2Cc2ccccc2)cc1	72.7*	0.2	4.9	79.3*	0.3
CC1CCCCC1NC(=O)C(Cc1ccccc1)NS(=O)(=O)c1cccs1 (stereo not drawn)	73.4*	0.2	5.5	83.6*	0.3
COc1ccc(C(=O)CN2C(=O)NC(C)(c3ccccc3)C2=O)cc1OC (stereo not drawn)	16.2	1	7.5	1.1	0.8
CCN(CC)S(=O)(=O)c1ccc(-c2nnc(SCC(=O)Nc3ccc(OC)c(OC)c3)o2)cc1	69.7*	0.8	29.2	21.3	0.3
COc1cccc(CN2CC(O)=C(c3nc(-c4ccc(Cl)cc4)cs3)C2=N)c1	22.6	0.9	4.5	14.6	0.8
NC(=O)c1cc2ccc(O)cc2oc1=NCc1ccccc1	x	x	21.6	x	x
CCN1CCN(C(=O)c2cnn3c(C(F)F)cc(-c4ccc(C)cc4)nc23)CC1	10.5	0.9	4.7	8.1	0.9
CCCCOC(=O)CSc1nnc(-c2cc(OC)c(OC)c(OC)c2)o1	20.4	0.9	10.5	13.4	0.8
CCS(=O)(=O)NCc1ccc2c(c1)cc(C)n2C	59.9*	0.5	2.3	54.2*	0.4
O=C(CSCc1ccccc1)N1CCN(c2cccc(C(F)(F)F)c2)CC1	92.6*	0.1	3.7	85.9*	0.1
COC(=O)c1cc(OC)c(OC)cc1NC(=S)N1CCC(C(N)=O)CC1	-19.0	1.1	2.7	-9.1	1.2
CCCSc1ncc(Cl)c(C(=O)Nc2ccc(S(=O)(=O)N3CC(C)OC(C)C3)cc2)n1 (stereo not drawn)	86.3*	0.5	5.6	53.8*	0.1
COc1cccc(CNc2ccc(N3CCCCC3)cc2)c1OC	-150.5	0.2	11.4	80.4*	2.5*
Cc1ccc(Sc2c(C)nn(C(=O)c3cccc(S(=O)(=O)N4CCOCC4)c3)c2C)cc1	78.5*	0.5	4.9	52.8*	0.2
Cc1ccc(-c2nnc(Oc3ccc(NC(=O)c4ccccc4)cc3)c3ccccc23)cc1	x	x	7.8	x	x
C=CCn1c(SCC(=O)N2CCOCC2)nc2sc3c(c2c1=O)CCCC3	80.1*	0.3	8.1	71.2*	0.2
CCNC(=O)NC(=O)CSc1ccccc1F	x	x	27.0	x	x
COc1ccc(C(=O)N2c3ccccc3CC2C)cc1OC (stereo not drawn)	28.4	0.3	42.3	65.7*	0.7
O=C(NCc1ccc2c(c1)OCO2)C1CCCN1C(=O)Nc1cccc(Cl)c1 (stereo not drawn)	41.4	0.7	4.0	34.6	0.6
O=C(O)/C=C/C(=O)Nc1cccc(C(F)(F)F)c1	x	x	7.8	x	x
